Source: PubChem
Most compounds without a hit are left out; they make up all but 6.5% or so of the library.
Lassa entry inh – inhibitors of Lassa virus binding or cell entry | Lassa virus pseudotype entry inhibition, cell reporter | Potency, µM (titrated, usually from 37.9 µM), most hits filed as inhibitors | 300,000 tested, 1.2% active; calls by dose curve; tested in HEK293 cells; also: nearly all actives have a fitted effect of over 50% in size
MARV entry inh – inhibitors of Marburg virus binding or cell entry; 300,000 tested, 1.8% active; Potency, µM (titrated, usually from 37.8 µM), actives largely listed as inhibitors; Marburg virus pseudotyped entry inhibition, cell reporter; AID 540276; calls by dose curve; tested in HEK293 cells
FMDV antiviral – foot and mouth disease virus antiviral activity; FMDV antiviral cell-based qHTS; Potency, µM (top dose mostly 57.9 µM), most hits filed as inhibitors; 410,000 tested, 1.2% active; calls by dose curve; tested in HEK293T cells; also: read-out not given here; nearly all actives have a fitted effect of over 45% in size
HCMV inh – inhibitors of human cytomegalovirus. HFF cells, HCMV-luciferase reporter, 72 h; stronger effect = lower value. activity change, negative = inhibition, % at 57.5 µM. 410,000 tested, 4.5% active; in the data active = activity change below about -60%; inconclusive = no clear call, values can overlap the other calls; inactive = above about -39%
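Luciferase read-out from HCMV-luciferase-infected HFFs (MOI 1 PFU/cell) 72 h post infection at 37C; compounds added after 16 h cell attachment; activity normalized between buffer-only basal and Salinomycin (10uM) inhibitor controls.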
VACV Venus inh – inhibitors of vaccinia virus (Venus reporter); Vaccinia virus Venus reporter expression, fluorescence; 330,000 tested, 0.46% active; AID 720580; Potency, µM (top dose mostly 36.5 µM), hits mostly inhibitors; calls by dose curve; tested in A549 cells; also: nearly all actives have a fitted effect of over 30% in size
VACV mCherry inh – inhibitors of vaccinia virus infection (mCherry reporter signal) | Vaccinia virus mCherry reporter infection, fluorescence | Potency, µM (series often up to 36.5 µM), most hits filed as inhibitors | 310,000 tested, 0.63% active | AID 720579; calls by dose curve; tested in A549 cells; also: nearly all actives have a fitted effect of over 35% in size
Of the large screens only hits and unclear results are named; the others gave an inactive call; ! = not active in a repeat.

O=C(CCn1c(=O)[nH]c2ccccc21)NCC1Cc2cc(Cl)cc(-c3ccncc3)c2O1 (stereo not given)	none (no result: Lassa entry inh, MARV entry inh, HCMV inh)
CCCCCCN1C[C@H](n2cc(C3CC3)nn2)[C@@H](O)C[C@@H]1c1ccccc1	VACV Venus inh 11µM, VACV mCherry inh inconclusive (no result: Lassa entry inh, MARV entry inh)
CCN1CCN(CCCNC(=O)C2c3ccccc3C(=O)N(c3ccc(OC)cc3)C2c2ccc(OC)cc2)CC1 (stereo not given)	MARV entry inh inconclusive, HCMV inh -61.7
Cc1ccc(S(=O)(=O)Nc2ccc3c(c2)C(=O)N([C@H](C)CO)C[C@H](C)[C@@H](CN(C)Cc2ccc(-c4ccccc4)cc2)O3)cc1	FMDV antiviral inconclusive, VACV Venus inh 10µM, VACV mCherry inh inconclusive (no result: Lassa entry inh, MARV entry inh, HCMV inh)
COc1ccc(OC)c(CNC(=O)Cn2nc(C)c3nn(-c4ccc(Cl)cc4)c(C)c3c2=O)c1	none (no result: MARV entry inh)
CCOc1cc(NC(=O)c2ccccn2)c(OCC)cc1NC(=O)c1ccccc1	Lassa entry inh inconclusive, HCMV inh -64.0
COc1ccc(S(=O)(=O)N(C)CC(=O)Nc2ccc(C)cc2)cc1OC	none (no result: Lassa entry inh, MARV entry inh, VACV Venus inh, VACV mCherry inh)
COC(=O)C1C(=O)C(C(=O)/C=C/c2ccccc2)C(=O)CC1(C)C (stereo not given)	FMDV antiviral inconclusive, HCMV inh -82, VACV Venus inh inconclusive, VACV mCherry inh 11µM
CCN(CC)S(=O)(=O)c1cc(C(=O)OCC(=O)Nc2ccc(-c3nc4ccc(C)cc4s3)cc2)ccc1F	Lassa entry inh 3.2µM!, MARV entry inh inconclusive, HCMV inh inconclusive
Cc1ccc(C(=O)O/N=C(\N)c2ccccn2)c(Cl)c1	FMDV antiviral 10µM, HCMV inh -80 (no result: Lassa entry inh, MARV entry inh, VACV Venus inh, VACV mCherry inh)
COCCn1c(=N)c(C(=O)NCCc2ccccc2)cc2c(=O)n3cccc(C)c3nc21	MARV entry inh inconclusive, HCMV inh -69
O=C1CN(S(=O)(=O)c2ccccc2)C[C@H]2[C@H](c3ccc(Br)cc3)[C@H](CO)N12	none (no result: Lassa entry inh, MARV entry inh, FMDV antiviral, VACV Venus inh, VACV mCherry inh)
Cc1cc(C(=O)NC2CCCc3c2cnn3-c2ccc(C(C)(C)C)cc2)nn1C (stereo not given)	Lassa entry inh inconclusive, MARV entry inh inconclusive, FMDV antiviral inconclusive, HCMV inh -78.5
CCN1CCN(C(=O)c2cc(NC(=O)COC)cc3nc(-c4ccncc4)n(C)c23)CC1	none (no result: Lassa entry inh, MARV entry inh, HCMV inh)
Oc1cccc(Nc2c3ccccc3nc3ccccc23)c1	FMDV antiviral inconclusive, HCMV inh -100.1, VACV Venus inh 10µM, VACV mCherry inh inconclusive (no result: Lassa entry inh, MARV entry inh)
CC12C=C(C=Cc3ccc(Br)cc3)C(C)(C1)[C@H](c1ccc(Br)cc1)CC2=O (stereo not given in full)	Lassa entry inh inconclusive (no result: FMDV antiviral, HCMV inh, VACV Venus inh, VACV mCherry inh)
COc1ccc(C(=O)NNc2ncnc3c2cnn3-c2cccc(Cl)c2)cc1OC	Lassa entry inh inconclusive, HCMV inh -86, VACV Venus inh inconclusive, VACV mCherry inh inconclusive (no result: MARV entry inh)
Cc1cc(N2CCN(C(=O)c3ccco3)CC2)n2ncnc2n1	none (no result: VACV Venus inh, VACV mCherry inh)
CCC1CCCCN1c1nc(-c2ccncc2)nc2ccccc12 (stereo not given)	Lassa entry inh inconclusive, MARV entry inh 9.2µM, FMDV antiviral inconclusive, HCMV inh inconclusive (no result: VACV Venus inh, VACV mCherry inh)
CCN(CC)CCNc1ccc(CO)c2oc3cc(Cl)ccc3c(=O)c12	VACV Venus inh inconclusive, VACV mCherry inh inconclusive (no result: Lassa entry inh, MARV entry inh)
O=C(Nc1cccc(Cl)c1)NN(c1ccccc1)C1CCS(=O)(=O)C1 (stereo not given)	none (no result: Lassa entry inh, MARV entry inh, FMDV antiviral, VACV Venus inh, VACV mCherry inh)
O=c1c2ccccc2cnn1-c1ccc(Br)cc1	Lassa entry inh inconclusive, MARV entry inh inconclusive (no result: VACV mCherry inh)
CC(=O)Nc1ccc(NC(=O)c2ncoc2-c2ccco2)cc1	none (no result: MARV entry inh)
Cc1ccc(OCCCCNC2CCCC(C)C2C)c(C)c1 (stereo not given)	Lassa entry inh inconclusive, MARV entry inh 11µM, VACV Venus inh 10µM, VACV mCherry inh inconclusive
NNC(=O)Cn1c2c(c3c1CCCC3)CCCC2	none (no result: Lassa entry inh, FMDV antiviral, HCMV inh, VACV Venus inh, VACV mCherry inh)
COc1cccc(CNC(=O)CN2C(=O)CCn3nc(-c4cn(C)c5ccccc45)cc32)c1OC	none (no result: MARV entry inh)
Cc1noc(C)c1C(=O)Nc1nc(-c2ccc([N+](=O)[O-])cc2)cs1	FMDV antiviral inconclusive, HCMV inh -62
COc1ccc(Cl)cc1CNCCSc1nnnn1C	HCMV inh inconclusive
COc1cccc(OC)c1C(=O)Nc1nc2c(s1)CCc1ccccc1-2	none (no result: MARV entry inh)
COc1ccc(Cc2noc(CN3CCN(c4ccc(Cl)cn4)CC3)n2)cc1OC	Lassa entry inh inconclusive, MARV entry inh inconclusive, FMDV antiviral 13µM, VACV Venus inh inconclusive
Cc1ccccc1NC(=O)/C=C/c1ccc([N+](=O)[O-])s1	Lassa entry inh inconclusive, MARV entry inh inconclusive, FMDV antiviral 10µM (no result: HCMV inh)
CC(Oc1ccc(F)cc1)C(=O)Nc1ccc2ccccc2c1 (stereo not given)	Lassa entry inh inconclusive, MARV entry inh 12µM, HCMV inh -67 (no result: VACV Venus inh, VACV mCherry inh)
CCOc1ccc(NC(=O)c2c(NC(=O)Cc3ccccc3)sc3c2CCCC3)cc1	none
Cc1nn(C)c(C)c1N1C(=O)c2cccc3c(Br)ccc(c23)C1=O	FMDV antiviral inconclusive, HCMV inh -74
COc1ccc([N+](=O)[O-])cc1/C=N/NC(=O)Cc1ccccc1	HCMV inh inconclusive (no result: Lassa entry inh, MARV entry inh, VACV Venus inh, VACV mCherry inh)
CC(=O)N1[C@@H]2Cn3c(ccc(-c4ccccc4F)c3=O)[C@H]1[C@@H](C(=O)N1CCOCC1)[C@@H]2CO	none (no result: Lassa entry inh, MARV entry inh, FMDV antiviral, VACV Venus inh, VACV mCherry inh)
Cc1ccc(CNC(=O)CSCc2nc(-c3ccc(Cl)cc3)oc2C)cc1	none
Cc1ccc2nc(SCC(=O)NCC3Cc4cccc(-c5nc(C)cnc5C)c4O3)[nH]c2c1 (stereo not given)	none (no result: Lassa entry inh, MARV entry inh, HCMV inh)
C/C=C/C(=O)Nc1cccc(C2=NOC3(C2)C[C@@H](C(N)=O)N(C(=O)c2cc([N+](=O)[O-])cc([N+](=O)[O-])c2C)C3)c1 (stereo not given in full)	HCMV inh -74 (no result: Lassa entry inh, MARV entry inh)
CC(O)(c1ccc(F)c(F)c1)c1nc(-c2cccc(C(=O)O)c2)cs1 (stereo not given)	none (no result: Lassa entry inh, MARV entry inh)
O=C(C[n+]1ccccc1)N/N=C/c1cc(Br)cc(Br)c1O	none (no result: HCMV inh)
CC(=O)c1c(C)[nH]c(C(=O)Nc2nc(-c3ccc(-c4ccccc4)cc3)cs2)c1C	Lassa entry inh inconclusive, MARV entry inh inconclusive, FMDV antiviral 11.2µM
COc1ccc(-c2nc3cnc(N4CCOCC4)nc3n(-c3ccccc3)c2=O)cc1	none (no result: Lassa entry inh, MARV entry inh, HCMV inh, VACV Venus inh, VACV mCherry inh)
CCOC(=O)C[n+]1cccc(Br)c1	none (no result: Lassa entry inh, MARV entry inh, FMDV antiviral, HCMV inh)
COc1ccc(/C=C/C(=O)CC(O)(c2ccccc2)C(F)(F)F)cc1 (stereo not given)	Lassa entry inh inconclusive, MARV entry inh inconclusive, FMDV antiviral 35.5µM, HCMV inh -100.4
O=C(NCC(c1ccco1)N1CCCC1)c1ccc(Cl)c(S(=O)(=O)N2CCc3ccccc32)c1 (stereo not given)	Lassa entry inh inconclusive, MARV entry inh 11.2µM, FMDV antiviral inconclusive, HCMV inh inconclusive, VACV Venus inh inconclusive, VACV mCherry inh inconclusive
Cc1cccc(C)c1NC(=O)CSc1nc(C)c(CC(=O)c2ccc(Br)cc2)c(C)c1C#N	Lassa entry inh 18µM, MARV entry inh inconclusive (no result: VACV mCherry inh)
COCCCNC(=O)C1CCCN(S(=O)(=O)c2ccc3c(c2)oc(=O)n3C)C1 (stereo not given)	none
CCCSCCCNC(=O)C1CCCN(c2nn3cc(-c4ccc(OC)cc4)nc3s2)C1 (stereo not given)	VACV mCherry inh inconclusive (no result: MARV entry inh)
O=C(CCCc1ccccc1)c1ccc2c(c1)OCCO2	Lassa entry inh inconclusive, MARV entry inh 0.46µM, FMDV antiviral 7.9µM, HCMV inh -91
